# Experimental data: PubChem BioAssay (Tox21)
# Several values for one entry are separate records, joined by “and”; a condition that tells them apart may be missing. Equal values may be shown once. Inconclusive results are not listed. A call without a number means that no potency is given here. Activity calls are given as the source filed them. Calls follow the shape of the dose curve; as a rule, active = well fitted cell-killing curve with a large enough effect in the repeat runs; inconclusive = weak or mixed curves, or effect the other way; inactive = flat fitted curve, though single readings scatter.
# Assay: qHTS RealTime-Glo MT Cell Viability Assay in HEK293 cells - 16 hour (AID 1224872); also: nearly all actives have a fitted effect of over 50% in size
# Details: RealTime-Glo luminescence; series mostly up to 76.8 µM
# From the text: National Center for Advancing Translational Sciences [NCATS]
# NIH Chemical Genomics Center [NCGC]
# U.S. Environmental Protection Agency [EPA]
# National Institutes of Environmental Health Sciences [NIEHS]
# National Toxicology Program [NTP]
# U.S. Food and Drug Administration [FDA]
# Measure of cell viability is critical in the cell-base assay. Analysis of cell viability is necessary for the characterization of cell responses to cytotoxic drugs and environmental stress. A RealTime-Glo MT Cell Viability Assay to monitor cell viability in real time of continues cell culture during 40 hours of compound treatment was used to screen Tox21 10K library compounds in Hek293 cells. The RealTime-Glo MT Cell Viability Assay is a nonlytic, homogeneous, bioluminescent method to measure cell viability in real time using a simple, plate-based method. The assay involves adding NanoLuc luciferase and a cell-permeant prosubstrate to cells in culture. Viable cells reduce the proprietary prosubstrate to generate a substrate for NanoLuc luciferase. This substrate diffuses from cells into the surrounding culture medium, where it is rapidly used by the NanoLuc Enzyme to produce a luminescent signal. The signal correlates with the number of viable cells, making the assay well suited for cytotoxicity studies.
# Tox21 Assay Protocol Summary:
# The mixture of Hek293 cell suspension and reagents were dispensed at 600cells/6 ul/well in 1536-well tissue culture treated black solid bottom plates using a Multidrop dispenser. After the assay plates were incubated at a 37 C/5% CO2 incubator for 5 hours, 23 nL of compounds dissolved in DMSO, positive and negative controls was transferred to the assay plate by a pintool work station. The plates were incubated at 37 C for 40 hours. The luminescence intensity were measured at 0h, 8h, 16h, 24h, 32h and 40h time points using ViewLux plate reader during compound treatment.
# Potency is read from the fitted curve at half-maximal effect.
row,SMILES,Potency
1,CCOP(=O)(SC(C)CC)N1CCSC1=O (stereo not given),inactive
2,O=C(Cc1ccccc1)c1ccccc1,inactive
3,O=C(O)CCCOc1ccc(Cl)cc1Cl,inactive
4,CN(C)N,inactive
5,C[C@H]1O[C@H](OC2[C@@H](O)[C@@H](O)C(O)[C@H](O)[C@H]2O)[C@@H](N)C[C@@H]1N=C(N)C(=O)O (stereo not given in full),inactive
6,Cc1ccc(N)c(C)c1,inactive
7,COc1cc(C[C@@H](C)N)c(OC)cc1Br,inactive
8,CCCCC(CC)COC(=O)c1c(Br)c(Br)c(Br)c(Br)c1C(=O)OCC(CC)CCCC (stereo not given),inactive
9,CC(C)(C)NCC(O)c1ccccc1Cl (stereo not given),inactive
10,N#CC(C#N)=Cc1ccc(O)c(O)c1,inactive
11,C[CH2][Hg][S]c1ccccc1C(=O)O,1.23 µM (active) and 2.13 µM (active)
12,CCCCCCCCCCCC[N+](C)(C)CCOc1ccccc1,19.5 µM (active) and 19 µM (active)
13,CCCN(CCC)C(=O)Cc1c(-c2ccc(Cl)cc2)nc2ccc(Cl)cn12,5.35 µM (active)
14,COc1ccc(C(O)(c2cncnc2)C2CC2)cc1 (stereo not given),inactive
15,CC(=O)OC(c1ccccc1)C(Cl)(Cl)Cl (stereo not given),inactive
16,C#CC(O)(C=CCl)CC (stereo not given),inactive
17,CC[N+]1(C)CCCC(OC(=O)C(O)(c2ccccc2)c2ccccc2)C1 (stereo not given),inactive
18,FC(Cl)(Cl)C(F)(Cl)Cl,inactive
19,CCOC(C(=O)OCCN(C)C)(c1ccccc1)c1ccccc1,inactive
20,O=C(O)c1cc(I)cc(I)c1I,inactive

row,SMILES,Potency
1,Cc1ccc2c(C)cccc2c1,inactive
2,C[Si](Cn1cncn1)(c1ccc(F)cc1)c1ccc(F)cc1,40.2 µM (active) and 21.9 µM (active)
3,O=C(O)C(F)(F)C(F)(F)C(F)(F)C(F)(F)C(F)(F)C(F)(F)C(F)(F)C(F)(F)F,inactive
4,CC(Oc1cc(Cl)c(Cl)cc1Cl)C(=O)O (stereo not given),inactive
5,CC1(C)CC(=O)CC(C)(C)N1[O],inactive
6,O=C(O)C(Cl)(Cl)Br,inactive
7,CC(C)[C@@H](C(=O)O[C@@H](C#N)c1cccc(Oc2ccccc2)c1)c1ccc(Cl)cc1,24.9 µM (active)
8,O=C(O)c1cc(Cl)ccc1Cl,inactive
9,CC(C)c1ccc(OP(=O)(Oc2ccc(C(C)C)cc2)Oc2ccc(C(C)C)cc2)cc1,inactive
10,NC(=O)CF,inactive
11,O=[N+]([O-])c1cc(Cl)c(Cl)cc1Cl,inactive
12,CC(C)c1ccc(NC(=O)N(C)C)cc1,inactive
13,NCCc1cc(O)c(O)cc1O,inactive
14,CC(Cc1ccccc1)NCc1ccccc1Cl (stereo not given),inactive
15,Oc1cccc(Cl)c1,inactive
16,O=C(N/N=C/c1ccc([N+](=O)[O-])o1)c1cc([N+](=O)[O-])cc([N+](=O)[O-])c1O,inactive
17,CCNC(=O)NC(=O)/C(C#N)=N/OC,inactive
18,CCCCCCCCP(=O)(O)O,inactive
19,O=S(=O)(c1ccccc1)c1ccccc1,inactive
20,OC[P+](CO)(CO)CO,inactive
